A selection: hits, their analogues and other compounds. The true share with any hit is near 0.88%.
ERG-DNA inh = blocks human ERG Ets domain binding to DNA; P11308; fluorescence polarization, His-ERG Ets domain / labelled DNA; Potency, µM (series often up to 76.9 µM), most hits filed as inhibitors; actives 0.028% (n = 370,000); AID 624246; active = well fitted inhibition curve with a large enough effect in the polarisation, with a control signal flat; inconclusive = small, poorly fitted or top-dose-only effect, or effect the other way, or a change in a side signal; inactive = no such curve, though single readings can be large or run the other way; the % refers to the polarisation;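 also: polarization taken with two DNA probes labelled with fluorescein and Texas red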
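His-tagged ERG Ets domain (1 uM in the protein solution; 300mM KCl, 50mM Tris-HCl, 1mM EDTA, 1mM DTT, pH 7.5) received compound, then a probe mix of 5 nM fluorescein-DNA and 100nM Texas-615-DNA. Fluorescence polarization was read for both dyes.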
APE1 inh = APE1 (human) endonuclease inhibition; P27695; recombinant APE1, TAMRA/BHQ-2 abasic DNA cleavage fluorescence; Potency, µM (doses to about 65.8 µM), usual class: inhibitors; actives 0.35% (n = 350,000); AID 2517; also: nearly all actives have a fitted effect of over 55% in size
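0.75 nM APE1 + cpd, 15 min RT; start w/ 50 nM TAMRA/BHQ-2 THF-abasic dsDNA; kinetic fluor 525/598 nm ×3 reads @60 s; Δ(read3−read1); normalized to DMSO and NSC13755 control wells.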
BLM helicase inh = Bloom syndrome helicase (human) inhibition; P54132; recombinant BLM DNA unwinding, fluorescence dequenching; Potency, µM (series often up to 56.1 µM), hits mostly inhibitors; actives 0.2% (n = 350,000); AID 2528; also: nearly all actives have a fitted effect of over 35% in size
WRN helicase inh = WRN helicase (human) inhibition | WRN helicase unwinding, fluorescent forked duplex, kinetic | Q14191 | actives 0.46% (n = 360,000) | AID 651768 | Potency, µM (series often up to 114 µM), usual class: inhibitors; also: nearly all actives have a fitted effect of over 55% in size
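Kinetic red-fluorescence monitoring (525/598 nm) tracks WRN helicase activity after 100 nM fluorophore-quencher forked duplex and 2 mM ATP are added to 20 nM enzyme pretreated 15 min at room temperature with compound.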
RECQ1 inh = RECQ1 (human) helicase inhibition. RECQ1 DNA unwinding, red fluorescence kinetic read. Potency, µM (titrated, usually from 57.3 µM), hits mostly inhibitors. actives 0.54% (n = 240,000); also: nearly all actives have a fitted effect of over 30% in size
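RECQ1T1 50 nM; forked duplex (20 bp + 30-nt ss tails) 200 nM, ATP 2 mM final; pH 8.0, 2 mM MgCl2, 2.5 ug/ml poly(dI-dC); 15 min compound preincubation; discontinuous kinetic read over 2 h at RT.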
GCN5L2 inh = GCN5L2 (KAT2A) acetyltransferase inhibition. Q92830. GCN5L2 HAT assay, ThioGlo1 CoA-SH fluorescence. Potency, µM (series often up to 58.9 µM), actives largely listed as inhibitors. actives 0.21% (n = 390,000)
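qHTS, 1536-well. 20nM enzyme, pH 7.5 HEPES/EDTA/Tween-20 buffer; 15 min compound preinc., RT. Start: 75uM H3(1-25), 70uM AcCoA, 50uM ThioGlo1. Read Ex340/Em540 at t=0 (autofluorescence flag) and t=20 min.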
Hits are given with their value; – = inactive; ? = inconclusive; · = not tested or not shown; [ ] = dose if it differs, or a comment. Unless noted, calls follow the shape of the dose curve; as a rule, active = well fitted curve in the direction sought with a large enough effect; inconclusive = small, poorly fitted or top-dose-only effect, or another doubt; inactive = no such curve, though single readings can be large; an effect the other way counts as inactive or inconclusive.

SMILES | ERG-DNA inh | APE1 inh | BLM helicase inh | WRN helicase inh | RECQ1 inh | GCN5L2 inh
COc1ccc(Cl)cc1NC(=O)c1cc(S(=O)(=O)NC2CCCCCC2)ccc1F | – | · | – | · | · | –
CCc1cc(=O)oc2c3c(cc(OCC(=O)NCCCC(=O)O)c12)OC(C)(C)CC3 | – | – | – | – | · | 10µM
O=C(CSc1nnc2ccccn12)NC(=O)c1ccccc1Cl | – | 13.4µM | · | – | · | –
CCC(=O)N1CCc2cc(S(=O)(=O)NCCC(=O)NCc3ccc(C)cc3)ccc21 | – | · | – | · | · | –
C=CC[n+]1ccc(/C=C2\C=Cc3cc(C)ccc3N2CC)c2ccccc21 | – | – | ? | 39.8µM | – | –
CCCCC(NC(=O)COc1cc2c(c3oc(=O)cc(C)c13)CCC(C)(C)O2)C(=O)O (centres undefined) | – | – | – | – | · | 35µM
NS(=O)(=O)c1cc2c(cc1Cl)N[C@@H](CC1CCCC1)NS2(=O)=O | · | · | – | · | – | –
COc1ccc(S(=O)(=O)N(CC(=O)Nc2cccc(C)c2)c2ccc(C)cc2)cc1OC | – | · | – | · | · | –
COc1ccc(-c2[nH]c(-c3cccc(OC)c3)nc2SCC(=O)Nc2ccc3c(c2)OCO3)cc1 | – | · | – | · | · | –
Cc1cc(NS(=O)(=O)c2ccc(Nc3nc(-c4sc(N)nc4C)cs3)cc2)no1 | – | – | – | 25µM | ? | –
CCOC(=O)c1cc2c(ccn2C)n1Cc1ccccc1Cl | – | – | – | – | – | –
O=[N+]([O-])c1ccccc1OCCOc1ccccc1[N+](=O)[O-] | – | – | – | – | 40µM | –
Cc1ccc(SC2=C(Sc3ccc(C)cc3)C(=O)c3ccccc3C2=O)cc1 | – | – | – | 79.4µM | – | –
CO/N=C\c1ccc(C(=O)N2[C@H](c3ccc(C)cc3)[C@@H](C)CC[C@H]2C(=O)OC)cc1 | · | –[12.4 µM] | –[12.4 µM] | · | –[11.5 µM] | ·
Cc1ccc(N2C(=O)c3ccccc3C2=O)cc1 | – | – | – | – | – | –
O=C(CSc1ccc(Br)c2cccc(Cl)c12)Nc1ccc(S(=O)(=O)Nc2nccs2)cc1 | – | – | – | 35.5µM | – | –
Cn1c2ccccc2c2cc(/C=N/NC(=O)c3cc(O)ccc3O)ccc21 | – | – | – | 22µM | · | ?
O=C1c2ccccc2-c2onc3ccc(NCCCn4ccnc4)c1c23 | · | 28µM | 35µM | 32µM | 28µM | –
COc1cc(/C=C2/SC(=Nc3ccc(O)cc3)NC2=O)ccc1O | – | – | – | 50µM | – | –
Cc1ccc(S(=O)(=O)N2CCCC(C(=O)NCc3ccc4c(c3)OCO4)C2)cc1 (centres undefined) | – | – | – | – | · | –
COC(CC(=O)NNC(=S)Nc1ccccc1)OC | – | ? | – | – | 14.1µM | –

Assay outcomes deposited in PubChem by National Center for Advancing Translational Sciences (NCATS).
